Laboratory results as given in PubChem BioAssay (Tox21).
Inconclusive results are not listed. The source made the active and inactive calls. Unless noted, the call rests on the fitted dose curve; in most records, active means well fitted curve in the direction sought with a large enough effect in the repeat runs; inconclusive means weak or mixed curves; inactive means no such curve, though single readings can be large; an effect the other way counts as inactive or inconclusive.

Experiments:
[1] = target: Progesterone receptor (Homo sapiens) (UniProt P06401); experiment: qHTS assay to identify small molecule agonists of the progesterone receptor (PR) signaling pathway (AID 1346784; calls by dose curve; further: nearly all actives have a fitted effect of over 30% in size)
Summary of the method: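 Seed PR-UAS-bla HEK 293T cells (2% charcoal-stripped FBS), incubate 6 hr at 37C; add compounds in DMSO, 16 hr at 37C; add LiveBLAzer B/G substrate, 2 hr RT; read fluorescence intensity.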

[2] = target: Progesterone receptor (Homo sapiens) (UniProt P06401); experiment: qHTS assay to identify small molecule antagonists of the progesterone receptor (PR) signaling pathway (AID 1346795; active means well fitted inhibition curve with a large enough effect in the signal ratio in the repeat runs, not every such curve was filed as active; the % refers to the signal ratio; further: potency means the concentration at half of the fitted maximal effect)
Summary of the method: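 Screening used a GripTite HEK293T line with PR-responsive UAS-beta-lactamase. Cells were challenged with compound in the presence of 1 nM R5020 final for 16 hr at 37C; B/G FRET substrate, 2 hr room temperature, fluorescence.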

[3] = qHTS assay to identify small molecule antagonists of the TGF-beta/Smad signaling pathway - cell viability counter screen (AID 1346824); further: nearly all actives have a fitted effect of over 50% in size; further: potency means the concentration at half of the fitted maximal effect
Summary of the method: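 SBE-bla HEK 293T cells, incubated overnight, then compound plus 0.25 ng/mL TGF-beta1 (stock added) for 5 hr at 37 C. Viability was read in the same wells by CellTiter-Glo luminescence after 30 min at room temperature.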

[4] = qHTS assay to identify small molecule agonists of the TGF-beta/Smad signaling pathway - cell viability counter screen (AID 1346829); further: nearly all actives have a fitted effect of over 45% in size; further: potency means the concentration at half of the fitted maximal effect
Summary of the method: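 CellTiter-Glo luminescence readout; SBE-bla HEK 293T cells, overnight plating, compound 5 hr at 37 C/5% CO2, then bla substrate 2 hr RT, then CellTiter-Glo 30 min RT.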

[5] = target: Thyrotropin-releasing hormone receptor (Homo sapiens) (UniProt P34981); experiment: qHTS assay to identify small molecule antagonists of the thyrotropin-releasing hormone receptor (TRHR) signaling pathway (AID 1346877; active means well fitted inhibition curve with a large enough effect in the repeat runs, not every such curve was filed as active; further: series mostly up to about 51 µM)
Summary of the method: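 Kinetic fluorescence (3 min, 1 s resolution) following stimulation with TRH at 1 nM final; HEK293 cells bearing human TRHR; 5 min compound preincubation at RT; concentration-response over 15 points, triplicates.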

[6] = Human pregnane X receptor (PXR) small molecule agonists, qHTS cell viability counter screen (AID 1346977); further: nearly all actives have a fitted effect of over 50% in size; further: potency means the concentration at half of the fitted maximal effect
Summary of the method: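 After a 5hr pre-incubation, PXR-Luc HepG2 cells received compounds plus positive control in DMSO and were kept 24hr at 37C. Cell viability was quantified by fluorescence from CellTiter-Fluor added for the final hour.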

[7] = Caspase-3/7 induction in HepG2 cells by small molecules, qHTS assay (AID 1346978); further: nearly all actives have a fitted effect of over 15% in size
Summary of the method: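 Wild-type HepG2 cells, 2,000/well, settled 5 hr at 37 C and 5% CO2, then compound-treated for 17 hr; caspase-3/7 activity read by luminescent Caspase-Glo 3/7 after 30 min at room temperature.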

[8] = Caspase-3/7 induction in CHO-K1 cells by small molecules, qHTS cell viability counter screen (AID 1346979); further: nearly all actives have a fitted effect of over 35% in size; further: potency means the concentration at half of the fitted maximal effect
Summary of the method: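 Multiplexed with Caspase-Glo 3/7 in CHO-K1 cells, this counter screen added CellTiter-Fluor after 16hr of compound exposure and recorded fluorescence 1hr later.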

[9] = Caspase-3/7 induction in CHO-K1 cells by small molecules, qHTS assay (AID 1346980); further: nearly all actives have a fitted effect of over 15% in size
Summary of the method: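 Wild-type CHO-K1 cells exposed to compounds for 17hr at 37 C, 5% CO2. Caspase-3/7 activity then measured by Caspase-Glo 3/7 luminescence after 30min at room temperature.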

[10] = target: Cytochrome P450 2C19 (Homo sapiens) (UniProt P33261); experiment: Cytochrome P450 Family 2 Subfamily C Member 19 (CYP2C19) small molecule antagonists: luciferase reporter qHTS assay (AID 1671197); further: nearly all actives have a fitted effect of over 65% in size; further: potency means the concentration at half of the fitted maximal effect
Summary of the method: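 Enzyme-substrate mix with proluciferin substrate (P450-Glo CYP2C19 system) preincubated with compounds 10 min at room temperature; NADPH regeneration solution added, 37C for 1 h; detection reagent stops reaction, luminescence read after 20 min. Ketoconazole positive control.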

[11] = qHTS assay to identify small molecule antagonists of the progesterone receptor (PR) signaling pathway - cell viability counter screen (AID 1346798); further: nearly all actives have a fitted effect of over 50% in size; further: potency means the concentration at half of the fitted maximal effect
Summary of the method: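 Measures cytotoxicity in parallel with the PR antagonist reporter read: HEK293T PR-UAS-bla cells get compound and R5020 for 16 hr, and remaining viable cells are quantified by CellTiter-Glo luminescence.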

[12] = qHTS assay to identify small molecule agonists of the progesterone receptor (PR) signaling pathway - cell viability counter screen (AID 1346799; calls by dose curve; further: nearly all actives have a fitted effect of over 45% in size)
Summary of the method: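 Using the same plates as the PR reporter screen, HEK293T PR-UAS-bla cells received compounds for 16 hr at 37C and were then lysed with CellTiter-Glo; luminescence was read 30 min later at room temperature.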

[13] = target: Nuclear receptor subfamily 1 group I member 2 (Homo sapiens) (UniProt O75469); experiment: Human pregnane X receptor (PXR) small molecule agonists, qHTS assay (AID 1346982); further: nearly all actives have a fitted effect of over 35% in size; further: potency means the concentration at half of the fitted maximal effect
Summary of the method: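 Reporter HepG2 cells expressing PXR-Luc are cultured in charcoal-stripped FBS (5%), treated with compounds for 24 hr at 37 C, and assayed by ONE-Glo luminescence after 30 min at room temperature.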

[14] = target: Cytochrome P450 2D6 (Homo sapiens) (UniProt P10635); experiment: Cytochrome P450 Family 2 Subfamily D Member 6 (CYP2D6) small molecule antagonists: luciferase reporter qHTS assay (AID 1671196); further: nearly all actives have a fitted effect of over 50% in size; further: potency means the concentration at half of the fitted maximal effect
Summary of the method: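 Test chemicals meet CYP2D6 plus proluciferin substrate (10 min, RT); NADPH regenerating solution then drives turnover for 1 h. Detection reagent halts the reaction; luminescence measured after 20 min.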

[15] = qHTS assay to identify small molecule agonists of the TGF-beta/Smad signaling pathway (AID 1346859; active means well fitted activation curve with a large enough effect in the signal ratio in the repeat runs, not every such curve was filed as active; the % refers to the signal ratio; further: series mostly up to about 77 µM)
Summary of the method: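 Beta-lactamase reporter activity downstream of Smad binding elements was measured in stably transfected HEK 293T cells; compounds were incubated for 5 hr, substrate for 2 hr at room temperature.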

[16] = Caspase-3/7 induction in HepG2 cells by small molecules, qHTS cell viability counter screen (AID 1346981); further: nearly all actives have a fitted effect of over 30% in size; further: potency means the concentration at half of the fitted maximal effect
Summary of the method: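 In this quantitative HTS counter screen, compounds delivered in DMSO were left on unmodified HepG2 cells for 16 hr at 37 C. Viability was then determined fluorometrically with CellTiter-Fluor, in parallel with caspase-3/7 induction in the same wells.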

[17] = target: Nuclear receptor subfamily 1 group I member 2 (Rattus norvegicus) (UniProt Q9R1A7); experiment: Rat pregnane X receptor (rPXR) activation by small molecules, qHTS assay (AID 1346983); conditions: rPXR luciferase reporter cells, One-Glo luminescence, 24 h; max activation: active compounds read high; further: nearly all actives have a fitted effect of over 20% in size
Summary of the method: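 Cell-based rPXR activation assay: rPXR cells, 2,000 per well, rested 5hr at 37 C, then exposed to compounds in DMSO for 24 hr at 37 C. Luciferase activity read by One-Glo luminescence after 30 min at room temperature.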

[18] = target: Nuclear receptor subfamily 1 group I member 2 (Homo sapiens) (UniProt O75469); experiment: CYP3A4 induction through human pregnane X receptor (PXR) by small molecules, qHTS assay (AID 1346984); further: nearly all actives have a fitted effect of over 40% in size
Summary of the method: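 Induction measured in HepG2-based DPX-2 cells co-expressing human PXR and a CYP3A4 promoter-driven luciferase. After a 24-hour compound exposure, cells received CYP3A4 luciferin substrate at 3uM final for 3 hours, and light output was then recorded.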

[19] = target: Nuclear receptor subfamily 1 group I member 2 (Homo sapiens) (UniProt O75469); experiment: Human pregnane X receptor (PXR) activation by small molecules, qHTS assay (AID 1346985); further: nearly all actives have a fitted effect of over 40% in size; further: potency means the concentration at half of the fitted maximal effect
Summary of the method: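 DPX-2 cells (HepG2 co-transfected with a PXR response element and a CYP3A4-promoter luciferase construct) were seeded at 2,000 per well, rested 5 hr at 37C, then exposed to DMSO-dissolved compounds for 24 hr. Activation was read as luciferase luminescence.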

[20] = target: Thyrotropin-releasing hormone receptor (Homo sapiens) (UniProt P34981); experiment: qHTS assay to identify small molecule agonists of the thyrotropin-releasing hormone receptor (TRHR) signaling pathway (AID 1346891; calls by dose curve;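 further: HEK293 cells expressing TRHR with calcium dye readout; series mostly up to about 58 µM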)
Summary of the method: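 Overnight-plated (18 h, 37 °C, 5% CO2) TRHR-Hek293 cells; 2 h calcium dye at 37 °C; compound in DMSO; 3-min kinetic fluorescence read.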
On the % scale 0 is the no-effect control and ±100 the full control effect.

Nuclear receptor subfamily 1 group I member 2 (Rattus norvegicus), sequence (Q9R1A7 whole entry, looked up): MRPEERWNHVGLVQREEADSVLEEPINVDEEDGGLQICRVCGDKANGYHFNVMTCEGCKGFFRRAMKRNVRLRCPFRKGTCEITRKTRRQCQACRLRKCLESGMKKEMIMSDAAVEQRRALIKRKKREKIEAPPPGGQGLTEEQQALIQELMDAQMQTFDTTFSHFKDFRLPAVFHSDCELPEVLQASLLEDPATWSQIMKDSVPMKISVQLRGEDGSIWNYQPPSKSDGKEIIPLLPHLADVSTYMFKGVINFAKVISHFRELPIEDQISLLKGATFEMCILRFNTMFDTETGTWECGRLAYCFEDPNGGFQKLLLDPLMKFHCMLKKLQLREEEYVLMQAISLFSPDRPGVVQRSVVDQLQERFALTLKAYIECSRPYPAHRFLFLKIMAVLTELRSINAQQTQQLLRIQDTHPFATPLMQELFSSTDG
Cytochrome P450 2C19 (Homo sapiens), sequence (P33261 whole entry, looked up): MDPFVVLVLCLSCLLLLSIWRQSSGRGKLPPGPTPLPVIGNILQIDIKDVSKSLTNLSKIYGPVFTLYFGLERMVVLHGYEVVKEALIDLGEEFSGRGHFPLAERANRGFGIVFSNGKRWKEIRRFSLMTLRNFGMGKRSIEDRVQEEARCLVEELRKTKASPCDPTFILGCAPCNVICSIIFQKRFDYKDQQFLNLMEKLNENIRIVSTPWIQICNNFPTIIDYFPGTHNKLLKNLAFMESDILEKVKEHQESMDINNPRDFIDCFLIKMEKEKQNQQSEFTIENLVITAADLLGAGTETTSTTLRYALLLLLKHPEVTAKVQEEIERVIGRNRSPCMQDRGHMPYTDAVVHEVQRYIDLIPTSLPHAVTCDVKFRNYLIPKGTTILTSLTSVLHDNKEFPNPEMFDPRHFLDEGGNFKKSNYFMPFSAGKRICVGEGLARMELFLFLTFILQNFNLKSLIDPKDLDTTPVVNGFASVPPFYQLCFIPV
Cytochrome P450 2D6 (Homo sapiens), sequence (P10635 whole entry, looked up): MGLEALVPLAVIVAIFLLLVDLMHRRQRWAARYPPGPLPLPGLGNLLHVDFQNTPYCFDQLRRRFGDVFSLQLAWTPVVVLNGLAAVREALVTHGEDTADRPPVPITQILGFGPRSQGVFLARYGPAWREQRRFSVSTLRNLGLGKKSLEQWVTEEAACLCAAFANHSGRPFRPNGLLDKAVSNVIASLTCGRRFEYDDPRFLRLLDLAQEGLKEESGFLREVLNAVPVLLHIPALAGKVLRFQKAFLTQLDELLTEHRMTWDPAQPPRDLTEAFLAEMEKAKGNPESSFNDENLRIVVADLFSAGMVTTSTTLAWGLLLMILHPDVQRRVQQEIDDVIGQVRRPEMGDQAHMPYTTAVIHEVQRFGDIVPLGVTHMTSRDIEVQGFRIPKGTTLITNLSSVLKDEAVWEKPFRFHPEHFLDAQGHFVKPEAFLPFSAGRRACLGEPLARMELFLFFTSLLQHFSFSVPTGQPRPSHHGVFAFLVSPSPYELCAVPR
Progesterone receptor (Homo sapiens), sequence (P06401 whole entry, looked up): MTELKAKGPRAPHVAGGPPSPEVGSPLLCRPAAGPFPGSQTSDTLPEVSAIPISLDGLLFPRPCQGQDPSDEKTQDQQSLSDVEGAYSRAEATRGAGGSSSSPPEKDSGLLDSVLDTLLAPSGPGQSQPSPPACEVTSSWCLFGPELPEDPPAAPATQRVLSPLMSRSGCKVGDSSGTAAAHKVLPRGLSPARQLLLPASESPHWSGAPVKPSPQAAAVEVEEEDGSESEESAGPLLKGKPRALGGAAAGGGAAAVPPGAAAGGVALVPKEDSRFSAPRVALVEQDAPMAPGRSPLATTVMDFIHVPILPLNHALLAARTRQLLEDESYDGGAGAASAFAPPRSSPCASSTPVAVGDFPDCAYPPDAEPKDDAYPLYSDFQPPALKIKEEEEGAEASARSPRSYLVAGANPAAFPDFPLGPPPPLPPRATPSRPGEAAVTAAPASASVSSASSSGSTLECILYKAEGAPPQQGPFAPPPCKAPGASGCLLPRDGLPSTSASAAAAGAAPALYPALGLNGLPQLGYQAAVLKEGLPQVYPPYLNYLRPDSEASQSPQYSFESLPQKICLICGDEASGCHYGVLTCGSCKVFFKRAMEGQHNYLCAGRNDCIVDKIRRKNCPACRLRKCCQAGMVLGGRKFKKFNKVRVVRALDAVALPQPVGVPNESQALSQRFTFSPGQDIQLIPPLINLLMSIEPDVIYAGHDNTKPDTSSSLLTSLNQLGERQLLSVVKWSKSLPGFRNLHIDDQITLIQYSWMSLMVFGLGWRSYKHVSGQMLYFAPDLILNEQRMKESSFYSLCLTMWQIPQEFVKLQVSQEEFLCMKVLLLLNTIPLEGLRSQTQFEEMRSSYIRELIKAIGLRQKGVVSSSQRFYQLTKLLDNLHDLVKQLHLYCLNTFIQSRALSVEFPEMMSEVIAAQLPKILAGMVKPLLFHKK
Thyrotropin-releasing hormone receptor (Homo sapiens), sequence (P34981 whole entry, looked up): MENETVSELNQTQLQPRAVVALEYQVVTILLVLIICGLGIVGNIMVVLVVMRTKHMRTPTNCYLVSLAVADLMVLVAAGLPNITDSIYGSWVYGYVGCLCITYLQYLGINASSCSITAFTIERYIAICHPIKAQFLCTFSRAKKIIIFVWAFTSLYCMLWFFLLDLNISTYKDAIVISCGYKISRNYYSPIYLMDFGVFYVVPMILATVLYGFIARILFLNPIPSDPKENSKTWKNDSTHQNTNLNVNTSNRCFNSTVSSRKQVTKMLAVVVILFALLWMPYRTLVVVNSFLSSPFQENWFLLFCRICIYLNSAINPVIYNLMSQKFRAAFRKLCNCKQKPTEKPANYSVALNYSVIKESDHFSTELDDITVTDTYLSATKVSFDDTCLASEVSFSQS
Nuclear receptor subfamily 1 group I member 2 (Homo sapiens), sequence (O75469 whole entry, looked up): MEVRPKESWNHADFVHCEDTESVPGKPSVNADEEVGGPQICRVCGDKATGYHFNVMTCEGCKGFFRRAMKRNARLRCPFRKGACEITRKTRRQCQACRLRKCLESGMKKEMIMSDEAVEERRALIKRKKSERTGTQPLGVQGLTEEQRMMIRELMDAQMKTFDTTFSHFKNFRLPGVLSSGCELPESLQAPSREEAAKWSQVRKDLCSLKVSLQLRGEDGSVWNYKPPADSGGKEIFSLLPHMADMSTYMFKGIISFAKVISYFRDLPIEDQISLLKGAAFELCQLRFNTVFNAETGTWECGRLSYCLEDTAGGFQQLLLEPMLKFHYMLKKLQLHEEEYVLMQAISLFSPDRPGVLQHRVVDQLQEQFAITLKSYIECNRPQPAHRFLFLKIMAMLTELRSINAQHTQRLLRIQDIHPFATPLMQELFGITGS

NNc1nc(-c2ccccc2)cs1
active: Potency [2] 19.9 µM | Potency [8] 62.9 µM | Potency [10] 9.19 µM
inactive: Potency [1] | Potency [3] | Potency [4] | Potency [5] | Potency [6] | Potency [7] | Potency [9]

CCCCCCCCn1sc(Cl)c(Cl)c1=O
active: Potency [3] 21.9 µM | Potency [4] 34.7 µM | Potency [8] 2.73 µM | Potency [13] 61.1 µM | Potency [14] 28.3 µM | Potency [10] 6.33 µM
inactive: Potency [1] | Potency [11] | Potency [12] | Potency [7] | Potency [9]

Cn1cc(C(=O)[C@@H]2CCc3nc[nH]c3C2)c2ccccc21
inactive: Potency [1] | Potency [3] | Potency [4] | Potency [15] | Potency [5] | Potency [7] | Potency [8] | Potency [9] | Potency [16] | Potency [13] | max activation [17] -0.66% | Potency [18] | Potency [19]
active: Potency [11] 23.7 µM | Potency [14] 17.4 µM | Potency [10] 8.71 µM

N=C1C=CC(=C(c2ccc(N)cc2)c2ccc(N)cc2)C=C1
active: Potency [6] 8.63 µM | Potency [8] 12.2 µM | Potency [16] 13.7 µM | Potency [14] 6.33 µM | Potency [10] 39.9 µM
inactive: Potency [1] | Potency [2] | Potency [4] | Potency [15] | Potency [5] | Potency [20] | Potency [7] | Potency [9] | Potency [13]

C[C@@H](NCCCc1cccc(C(F)(F)F)c1)c1cccc2ccccc12
active: Potency [11] 26.6 µM | Potency [14] 0.0389 µM | Potency [10] 8.71 µM
inactive: Potency [1] | Potency [5] | Potency [20] | Potency [18]

O=C(c1ccc(F)cc1)C1CCN(CCn2c(=O)[nH]c3ccccc3c2=O)CC1
inactive: Potency [1] | Potency [11] | Potency [12] | Potency [3] | Potency [4] | Potency [6] | Potency [7] | Potency [9] | Potency [16]

CC(C)(C)CC(C)(C)c1ccc(OCCOCC[N+](C)(C)Cc2ccccc2)cc1
inactive: Potency [1] | Potency [15] | Potency [7] | Potency [9] | Potency [10]
active: Potency [11] 54.4 µM | Potency [3] 48.9 µM | Potency [4] 43.6 µM | Potency [8] 61.1 µM | Potency [16] 61.1 µM

O=C1c2ccccc2Cc2ccccc21
inactive: Potency [1] | Potency [11] | Potency [12] | Potency [3] | Potency [4] | Potency [5] | Potency [20] | Potency [6] | Potency [7] | Potency [9] | Potency [14]
active: Potency [8] 30.9 µM | Potency [10] 9.01 µM

Cc1c(C)c2c(c(C)c1OC(=O)CCC(=O)O)CC[C@@](C)(CCC[C@H](C)CCC[C@H](C)CCCC(C)C)O2
active: Potency [13] 19.5 µM
inactive: Potency [1] | Potency [2] | Potency [3] | Potency [4] | Potency [5] | Potency [6] | Potency [7] | Potency [8] | Potency [9] | max activation [17] -1.35% | Potency [18] | Potency [19] | Potency [14] | Potency [10]

Nc1cc(C(F)(F)F)ccc1S
active: Potency [11] 13.3 µM | Potency [8] 26.6 µM | Potency [13] 13.3 µM | Potency [10] 2.19 µM
inactive: Potency [1] | Potency [3] | Potency [4] | Potency [15] | Potency [5] | Potency [20] | Potency [6] | Potency [7] | Potency [16]

Oc1c(Cl)cc(Cl)c2cccnc12
inactive: Potency [1] | Potency [4] | Potency [5] | Potency [20] | Potency [7] | Potency [9] | Potency [16] | max activation [17] 4.53%
active: Potency [2] 0.841 µM | Potency [8] 11.9 µM | Potency [19] 28.2 µM

COc1ccc(C(=O)/C(Br)=C\C(=O)O)cc1
active: Potency [8] 54.5 µM | Potency [13] 21.7 µM | Potency [14] 63.3 µM | Potency [10] 35.6 µM
inactive: Potency [1] | Potency [11] | Potency [3] | Potency [4] | Potency [15] | Potency [5] | Potency [20] | Potency [7] | max activation [17] -6.96% | Potency [18] | Potency [19]

CCCCN1C(=O)[C@@H]([C@H](O)C2CCCCC2)NC(=O)C12CCN(Cc1ccc(Oc3ccc(C(=O)O)cc3)cc1)CC2
active: Potency [8] 61.1 µM | Potency [16] 30.6 µM
inactive: Potency [1] | Potency [11] | Potency [3] | Potency [4] | Potency [5] | Potency [20] | Potency [9] | Potency [13] | Potency [14]

O=C(O)c1cc(O)c2c(c1)C(=O)c1cccc(O)c1C2=O
inactive: Potency [1] | Potency [11] | Potency [12] | Potency [3] | Potency [4] | Potency [7] | Potency [9] | Potency [13] | Potency [14] | Potency [10]
active: Potency [6] 25.1 µM | Potency [8] 35.4 µM | Potency [16] 44.6 µM

O=c1[nH]sc2cc(Cl)ccc12
active: Potency [8] 26.6 µM
inactive: Potency [1] | Potency [12] | Potency [3] | Potency [4] | Potency [15] | Potency [5] | Potency [20] | Potency [7] | Potency [9] | Potency [16] | Potency [13] | Potency [14] | Potency [10]
